Pf apPOL inh = Pf-apPOL DNA polymerase inhibition; AID 1794808; inhibition, % at 10 µM; Recombinant Pf-apPOL, molecular beacon fluorescence, 1.5 h; 210,000 tested, 0.25% active
mHTT CaM bind = disrupts binding of mutant huntingtin to calmodulin | P42858 | AlphaScreen His-mHTT/GST-CaM binding, luminescence | inhibition, % at 15 µM | 190,000 tested, 3.6% active | AID 1671202;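 further: 0% = both proteins with DMSO and 100% = one protein alone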
The depositor's hits bear a star; i = inactive; · = not tested or not shown. The full list was thinned out, with hits kept by preference. No stated cut-off is given here; in the data, active means inhibition above about 50%; inactive means the rest.

SMILES | Pf apPOL inh | mHTT CaM bind
O=[N+]([O-])c1ccc(O)c(C2=NNC(c3ccncc3)C2)c1 (stereo unspecified) | -2 | 30
CCOc1ccc(C(=O)NCc2cccnc2-c2ccc(F)cc2)cc1 | -3 | -14
Cc1cccc(-n2nc3c(c2NC(=O)c2ccc(S(=O)(=O)N(C)C)cc2)CSC3)c1 | -2 | 39
COc1ccccc1NC(=O)CN(c1ccccc1C)S(=O)(=O)c1ccc(C)cc1 | -2 | -1
CCOC(=O)C1CCCN(C(=O)C2CC(=O)N(c3ccc(C)c(Cl)c3)C2)C1 (stereo unspecified) | -8 | -4
CCC(=O)NC(c1ccccc1Cl)c1ccc2cccnc2c1O (stereo unspecified) | 0 | 100*
FC(F)(F)c1ccc(/C=N/n2c(-c3cccnc3)n[nH]c2=S)cc1 | · | i
CCOc1ccc(-c2[nH]ncc2Oc2ccccc2)c(O)c1 | -4 | 39
Cc1ccc(NC2=C([N+](=O)[O-])CS(=O)(=O)C2)cc1 | -5 | -3
Cc1nc2c(C(=O)O)c[nH]n2c(=O)c1Cc1ccc(Cl)cc1 | 35 | -4
O=[N+]([O-])c1cc(NC2OCC(O)C(O)C2O)ccc1S(=O)(=O)O (stereo unspecified) | 62* | -5
Cc1ccc(N=C2C(=O)N(CN3CCOCC3)c3ccccc32)cc1 | -5 | 6
COc1ccccc1Cc1noc(Cc2c(F)cccc2Cl)n1 | -6 | -79
CC(C)(C)n1nc2c(c1NC(=O)c1cccc([N+](=O)[O-])c1)CSC2 | 6 | 67*
CC(C)c1ccc(/C=C2\Sc3ccccc3C2=O)cc1[N+](=O)[O-] | -2 | 40
COc1cc(C2C(C#N)=C(N)Oc3n[nH]c(-c4cccs4)c32)cc(OC)c1O (stereo unspecified) | 7 | 19
Cc1ccc(N=C2NC(=O)/C(=C/c3ccco3)S2)cc1 | -3 | 69*
O=C(Nc1ccc2c(c1)CCC2)c1ccnc(N2CCNC(c3ccccc3)C2)c1 (stereo unspecified) | -4 | 82*
O=C(NCc1ccccn1)c1cccc(N2CCNC(c3ccccc3)C2)n1 (stereo unspecified) | -20 | 85*
O=C(CSc1nc2cc(Cl)ccc2s1)Nc1ccccc1[N+](=O)[O-] | -2 | 43
Cn1c(C(=O)NCc2ccccc2)cc2c1CCN(Cc1ccccc1)C2 | -1 | 63*
CC(C)(C)c1ccc(C(=O)Nc2c(-c3ccccc3)nc3sccn23)cc1 | -3 | 42
CN(C)C(=O)c1cc2c(s1)CCC(C(=O)N1CCN(c3ccccc3Cl)CC1)C2 (stereo unspecified) | 2 | 8
CCSc1ccsc1C1C(C#N)=C(N)N(c2cccc([N+](=O)[O-])c2)C2=C1C(=O)CCC2 (stereo unspecified) | -3 | 27
COc1ccc(CNc2cc([N+](=O)[O-])ccc2OC)cc1 | -2 | -41
SMILES | Pf apPOL inh | mHTT CaM bind
Cc1cc(C)c(S(=O)(=O)N2CCC(c3noc(-c4ccccc4C)n3)CC2)c(C)c1 | -3 | -24
Cn1c(=O)c2c(ncn2CC(=O)Nc2ccccc2I)n(C)c1=O | -8 | -1
COc1ccc(Nc2nc(-c3cccc([N+](=O)[O-])c3)cs2)cc1 | 2 | 84*
COc1ccc(-c2csc(Nc3ccc(O)cc3)n2)cc1OC | -4 | 71*
CC(=O)Nc1ccc(S(=O)(=O)Nc2ccc(Nc3ccccc3)cc2)cc1 | 1 | 83*
COc1ccc(-c2[nH]n(-c3nc4ccccc4s3)c(=O)c2C=NCCN2CCOCC2)cc1 | 2 | 68*
COc1ccc(N2CC(c3nnc(NC(=O)Cc4cccs4)o3)CC2=O)cc1 (stereo unspecified) | -6 | 65*
OC(CNC1CCCC1)Cn1c2ccccc2c2ccccc21 (stereo unspecified) | -2 | 6
CC1=NN(C(=O)CCc2ccccc2)C(O)(c2ccc(Br)cc2)C1 (stereo unspecified) | 1 | 54*
COc1cccc(C2CC(c3ccc(OC)c(OC)c3)n3ncnc3N2)c1 (stereo unspecified) | -4 | 4
COc1ccc(S(=O)(=O)N(CC(=O)Nc2ccc3c(c2)OCO3)c2ccccc2)cc1 | -5 | 28
Cc1c2c(nc3ccccc13)OC(C)C2 (stereo unspecified) | · | 0
Cc1ccc2nc(NC(=O)C3CC(=O)N(CCc4c[nH]c5ccc(F)cc45)C3)sc2c1 (stereo unspecified) | -1 | 91*
COc1ccc(/C=C(\C#N)c2nc3ccc(C)cc3[nH]2)cc1 | -14 | 4
Cc1nc2ccccn2c1-c1csc(N)n1 | · | -1
CCCC1=NN(c2ccc(F)cc2)C(=O)/C1=C/N(C)C | -7 | -8
O=c1c(N=Cc2ccccc2)cc2[nH]c3ccccc3c2n1-c1ccccc1 | -5 | 99*
Cc1cc(=O)oc(C)c1C(=O)Nc1ccccc1C(=O)N1CCCC1 | 1 | -4
O=C1OC(c2ccc(Cl)cc2)=C/C1=C\c1ccc(Br)o1 | 4 | 5
COc1ccc(-c2nnc(SCc3c(Cl)cccc3Cl)o2)cc1 | -4 | -18
O=C(NCc1cccc(Oc2ccccc2)c1)c1ccco1 | -27 | 0
Cn1ccc(-c2ccccc2)n1 | -4 | -8
COc1ccc(CNC(=O)N2CCC(n3c(-c4ccco4)nc4cccnc43)C2)cc1 (stereo unspecified) | -2 | 19
Cc1nc2c(C(=O)NCc3ccccn3)cnn2c(C)c1Cc1cccc(Cl)c1 | -6 | 72*
COC(=O)c1cccc(NC(=O)N2CC3CCCN3c3ccccc32)c1 (stereo unspecified) | -2 | 69*
SMILES | Pf apPOL inh | mHTT CaM bind
CC(=O)Nc1ccc(C(=O)NCc2cccc(F)c2)c(N2CCOCC2)c1 | -3 | -3
O=C(NCCOc1ccc2nnc(-c3ccc(F)cc3)n2n1)c1cc(-c2ccco2)[nH]n1 | 64* | -6
COc1ccc(C(=O)N2CCc3c(nc4cc(-c5ccccc5)[nH]n4c3=O)C2)c(OC)n1 | -1 | 56*
C=CCOc1ccc(C=Nc2ccc(OC)cc2)c(O)c1 | -2 | 0
N#C/C(=C\c1cccc(Br)c1)c1nc2ccccc2[nH]1 | -2 | 3
CCCCC(=O)Nc1c2c(nn1-c1ccccc1C)CS(=O)(=O)C2 | 72* | 3
O=C(/C=C/c1ccc(NC(=O)c2cccs2)cc1)c1ccco1 | 4 | 22
COCCC1CCN(C(=O)COc2ccc(Cl)cc2)CC1 | -4 | 2
Cc1ccc2nc(-c3cc(N=Cc4cccc([N+](=O)[O-])c4O)ccc3O)[nH]c2c1 | 0 | 59*
CCC(C)NC(=O)C(CC(C)C)N1C(=O)c2ccccc2C1=O (stereo unspecified) | -7 | -3
CCN(CC)S(=O)(=O)c1ccc(C(=O)Nc2nnc(-c3ccc(OC)cc3OC)o2)cc1 | -12 | 3
CN(C)c1ccc(NC2=C(n3nnc4ccccc43)C(=O)c3ccccc3C2=O)cc1 | -9 | 51*
CCCNC(=O)c1cn(-c2ccccc2Cl)nn1 | -4 | -4
Cc1ccc(S(=O)(=O)c2cc3c(=O)n4cc(C)ccc4nc3n(Cc3ccco3)c2=N)cc1 | -3 | 6
Nc1ccc(-c2nc3ccccc3c(=O)[nH]2)cc1 | 4 | 4
COc1ccccc1C(=O)Nc1nnc(C2CC(=O)N(c3ccc(SC)cc3)C2)o1 (stereo unspecified) | -1 | 30
CC(C)(C)c1ccc(C(=O)n2cc(Cl)cn2)cc1 | -4 | -7
O=c1ccc2cc([N+](=O)[O-])ccc2o1 | -9 | 1
CCOc1ccc(N=C(NN)c2ccc3ccccc3n2)cc1 | -7 | 56*
O=C1CCCC2=C1C(c1ccc(OCc3ccccc3F)c(Cl)c1)C1=C(CCCC1=O)N2 | -4 | -6

Screening results: PubChem BioAssay, University of Kansas High Throughput Screening Laboratory
